Test results from PubChem BioAssay (EPA / NIEHS).
The source made the active and inactive calls. The calls were made as follows: active = hit-call score of the fitted dose curve at least 0.9, where 1 is the maximum; inactive = score below 0.9.

Assay: ATG_DR4_LXR_CIS: Attagene CIS-FACTORIAL HepG2 Assay for human Liver X Receptor (LXR), DR4 submotif (AID 2282929)
Details: HepG2 Attagene DR4 cis-reporter, mRNA transcription; actives raise or lower the signal
Procedure: ATG_CIS is a cell-based, multiplexed-readout assay that uses HepG2, a human liver cell line, with measurements taken at 24 hours after chemical dosing in a 24-well plate.ATG_DR4_LXR_CIS is one of 52 assay component(s) measured or calculated from the ATG_CIS assay. It is designed to make measurements of mRNA induction, a form of inducible reporter, as detected with fluorescence intensity signals by Reverse transcription polymerase chain reaction (RT-PCR) and Capillary electrophoresis technology.Data from the assay component ATG_DR4_LXR_CIS was analyzed into 1 assay endpoint. This assay endpoint, ATG_DR4_LXR_CIS, was analyzed with bidirectional fitting relative to DMSO as the negative control and baseline of activity. Using a type of inducible reporter, measures of mRNA for gain or loss-of-signal activity can be used to understand the reporter gene at the transcription factor-level as they relate to the gene NR1H2 and NR1H3. Furthermore, this assay endpoint can be referred to as a primary readout, because this assay has produced multiple assay endpoints where this one serves a reporter gene function. To generalize the intended target to other relatable targets, this assay endpoint is annotated to the nuclear receptor intended target family, where the subfamily is non-steroidal.
Human liver HepG2 cells are transiently transfected with multiple reporter transcription units (MRTUs) in 6-well plates using FuGene 6 reagent (Roche; 3 ml FuGene/1 mg DNA). The MRTU constructs are regulated by a cis-regulating element (promoter). […] A major difference between the CIS and TRANS system is that in CIS activities of endogenous TFs are measured, whereas the TRANS assay evaluates changes in activities of exogenous, chimeric NR-Gal4 proteins. […] At the end of 24 hour incubation, total RNA was isolated using TriZol reagent (Invitrogen). The isolated RNA is then reverse-transcribed using oligo(dT) primer and Mo-MLV reverse transcriptase (Invitrogen) with DNAse I (Ambion) treatment for 30 min. The one-tenth of the produced cDNA was amplified by PCR using Taq DNA polymerase (Invitrogen) and two reporter sequence-specific primers. The PCR products were fluorescently labeled by primer extension with 6-arboxyfluorescein (6-FAM) 5'-labeled reporter sequence-specific primer (2 min at 95 C, 20 s at 68 C and 10 min at 72 C) and these products were digested with 5U of HpaI (New England Biolabs) for 2h at 37 C. The fragments were purified using Qiaquick PCR columns (Qiagen), analyzed on an ABI 3130xL genetic analyzer (Applied Biosystems) with peak positions identified by using a set of X-rhodamine (ROX)-labeled MapMarker1000 molecular weight standards (BioVentures). The raw capillary electrophoresis data was processed using Attagraph software (Attagene).

outcome, inactive:
C=CC(C)(CCC=C(C)C)OC(=O)C(C)C (stereo not given), CC(C)(Oc1ccc(C2CC2(Cl)Cl)cc1)C(=O)O (stereo not given), c1ccc2c(c1)ccc1cc3c(ccc4ccccc43)cc12, c1ccc(CNCc2ccccc2)cc1, COc1ccc(C(Cl)=C(c2ccc(OC)cc2)c2ccc(OC)cc2)cc1, CC(C)COC(=O)C=Cc1ccccc1, C=COCCCC, CCCC(=O)OCc1ccccc1, CCCCCCCCO[C@@H]1O[C@H](CO)[C@@H](O)[C@H](O)[C@H]1O, CCOC(=O)[C@H](C)O, COC(=O)c1ccccc1OC, CCOC(=O)CC, CC(=O)[C@@]1(O)CC[C@H]2[C@@H]3C[C@H](C)C4=CC(=O)C=C[C@]4(C)[C@@]3(F)[C@@H](O)C[C@@]21C, O=C(C=Cc1ccccc1)OCc1ccccc1, Cn1c([N+](=O)[O-])cnc1COC(N)=O, O=C(O)CCCC[C@@H]1SC[C@@H]2NC(=O)N[C@@H]21, CCC(C)(C)C1CCCCC1OC(C)=O (stereo not given), CCOC(F)(F)C(F)(F)C(F)(F)C(F)(F)F, CC(=O)OCC(C)OC(C)=O (stereo not given), Cc1cc(C)c(C(=O)O)c(C)c1, CC(C)(C)c1n[nH]c(=O)n(N)c1=O, O=C1c2ccccc2C(=O)C1c1nc2ccccc2c(Br)c1O, OCCNCc1ccccc1, COCCOCCOCCOCCOC, C=CC(C)(C)C, CCCCC(CC)COCC1CO1 (stereo not given), CCOCC(=O)O, c1ccc2c(c1)ccc1ncccc12, Nc1ccc2cc3ccccc3cc2c1, N#[N+]c1ccc2c(S(=O)(=O)[O-])cccc2c1O, CCCCC/C=C\C/C=C\CCCCCCCC(=O)OC, Cc1oncc1C(=O)Nc1ccc(C(F)(F)F)cc1, O=C(Nc1ccccc1SSc1ccccc1NC(=O)c1ccccc1)c1ccccc1, CC=CC(F)(F)C(F)(F)C(F)(F)F, CO[Si](OC)(OC)c1ccccc1, CCCCCCC1(C)CCC(=O)O1 (stereo not given)

AC50, active:
O=C(C(Cl)Cl)N1CCOC12CCCCC2 12 µM, c1cc(N(CC2CO2)CC2CO2)ccc1OCC1CO1 (stereo not given) 6.98 µM, CCOC(=O)c1ccccc1C(=C1C=C(Br)C(=O)C(Br)=C1)c1cc(Br)c(O)c(Br)c1 21.5 µM, CCCCCCCC/C=C\CCCCCCCC(=O)O 48.7 µM
